Screens deposited in PubChem by several laboratories.
VHR inh abs – blocks human VHR1 dual specificity phosphatase; P51452; recombinant VHR phosphatase, pNPP absorbance; inhibition, % at 13.3 µM; 0.52% of 290,000 active; in the data active means inhibition above about 50%
Target sequence (P51452 whole entry, looked up): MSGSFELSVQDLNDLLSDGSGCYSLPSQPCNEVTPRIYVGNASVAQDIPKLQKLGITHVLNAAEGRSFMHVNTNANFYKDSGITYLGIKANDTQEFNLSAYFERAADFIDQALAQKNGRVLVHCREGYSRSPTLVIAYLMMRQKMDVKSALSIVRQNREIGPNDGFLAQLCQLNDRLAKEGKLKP
Bead autofluor – counter-screen for toxin protease inhibitors: compound fluorescence; compound autofluorescence counterscreen, microsphere flow cytometry; active compounds read high; fluorescence intensity (concentration not given with the values); 3.1% of 360,000 active; in the data active means fluorescence intensity above about 16000; inconclusive means no clear call, values can overlap the other calls
BoNT F protease – BoNT F light chain protease inhibition. 0.22% of 360,000 active. Multiplex microsphere protease cleavage assay, flow cytometry. inhibition, % at 10 µM. AID 588497; in the data active means inhibition above about 35%, passing the limit was not always enough; inconclusive means no clear call, values can overlap the other calls; further: plate controls were buffer without enzyme for full effect and enzyme alone for no effect
Anthrax LF prot – anthrax lethal factor protease inhibition; P15917; multiplex microsphere protease cleavage assay, LF; inhibition, % at 10 µM; 0.12% of 360,000 active; AID 588501; further: plate controls were buffer without enzyme for full effect and enzyme alone for no effect
BoNT A protease – inhibitors of Botulinum neurotoxin A light chain protease | multiplex microsphere protease substrate cleavage, flow cytometry | inhibition, % at 10 µM | 0.17% of 360,000 active | AID 588499; further: plate controls were buffer without enzyme for full effect and enzyme alone for no effect
3CLpro inhibitor – SARS-CoV 3CLpro protease inhibition. 0.14% of 290,000 active. P0C6X7. AID 1706. recombinant SARS-CoV 3CLpro, quenched FRET peptide cleavage. inhibition, % at 6 µM; in the data active means inhibition above about 12%
An asterisk follows results filed as active; ? = inconclusive; . = no result shown. Shown are actives, neighbours in structure and some others; about 3.9% of the full set was active somewhere. Unless noted, no stated cut-off is given here; in the data, active means inhibition above about 30%; inconclusive means no clear call, values can overlap the other calls; inactive means below that.

SMILES	VHR inh abs	Bead autofluor	BoNT F protease	Anthrax LF prot	BoNT A protease	3CLpro inhibitor
Cc1ccc(CNC(=O)C(OC(=O)c2ccco2)C(C)C)cc1 (stereo not given)	14	11765	-12	-4	-1	-3
O=C(COc1ccc(Cl)cc1)NCCNc1ccc([N+](=O)[O-])cc1	46	3646	23	0	-1	3
Cn1nnnc1SCC(=O)c1ccc2c(c1)OCCO2	38	3907	6	-5	0	0
Cc1ccc(OCC(=O)NC(C)c2ccc(Cl)c(Cl)c2)c([N+](=O)[O-])n1 (stereo not given)	52*	5780	-2	4	0	4
CCOC(=O)c1nc(C)[nH]c1C(=O)OCC	3	22419*	0	-4	?	2
N#CCSc1nc2ccc(N3CCCCC3)cc2c(=O)n1Cc1ccccc1	21	29809*	3	2	-1	7
COc1cccc(=O)c2c(C)n(-c3cc(C)cc(C)c3)c(C)c12	4	20048*	1	-3	3	4
Cc1ccc(NC2c3ncccc3C(=O)N2Cc2ccco2)c(C)c1 (stereo not given)	24	2479	-4	-1	0	4
Cc1cc2nc(-c3cccnc3SCC(=O)NCc3ccco3)[nH]c2cc1C	.	22154*	2	2	3	0
CC1(C)C2CC=C(CN3CCC(O)CC3)C1C2 (stereo not given)	3	16149*	0	-2	?	-1
CC1CCN(CCCNC(=O)c2cc3sccc3n2C)CC1	32	20532*	2	-2	3	-7
COC(=O)C1=C(C)Nc2ncnn2C1c1ccccn1 (stereo not given)	-11	21583*	2	1	2	-3
CC(=O)N1CCN(Cc2nc3cc(NC(=O)c4ccccc4Cl)ccc3n2C)CC1	23	4843	-2	5	0	2
CC1(C(=O)NS(=O)(=O)C2CC2)CCN(C(=O)COCc2ccccc2)C1 (stereo not given)	.	2980	-5	-8	0	.
COc1ccc(NC(=O)CSCC(=O)NCc2ccco2)cc1	.	5297	-6	-4	0	.
COc1cc2c(cc1OC)CN(C(=O)/C=C/c1ccccc1[N+](=O)[O-])CC2	21	3840	10	4	-1	4
Cc1cc(NC(=O)COc2ccc3ccccc3c2)no1	28	3779	-4	-1	0	3
Cc1ccc(S(=O)(=O)N(C)C[C@@H]2Oc3ccc(NS(C)(=O)=O)cc3CC(=O)N([C@H](C)CO)C[C@@H]2C)cc1	.	3006	-6	-11	0	.
COc1ccc(-c2cn[nH]c2N)cc1	22	3390	4	-4	0	0
Cc1cc(N=Nc2ccccc2)c(NCC(O)C(O)C(O)CO)cc1C (stereo not given)	33	4270	-2	-2	0	7
O=C(CCCn1c(=O)[nH]c2ccc(Br)cc2c1=O)NCc1ccc(Cl)cc1	9	4375	-7	-5	0	-3
Cc1ccccc1-c1nc(CN2CCCC(C(=O)NCc3cccnc3)C2)c(C)o1 (stereo not given)	29	24766*	-8	-2	?	-2
CCNC(=O)COc1cccc2ccccc12	19	21317*	0	-1	-1	0
COc1cc(S(=O)(=O)Nc2cccc(C(=O)O)c2)c(OC)cc1Cl	4	20274*	6	0	?	1
Nc1c(-c2cccs2)cnn1-c1nc(-c2ccc(Cl)cc2Cl)cs1	27	23441*	-4	-3	?	-6
SMILES	VHR inh abs	Bead autofluor	BoNT F protease	Anthrax LF prot	BoNT A protease	3CLpro inhibitor
COC(=O)c1ccc(S(=O)(=O)NCCSc2nnc3c4ccccc4n(C)c3n2)cc1	19	23909*	-2	0	?	-7
COc1ccc(-n2c(Cn3nc(C(F)(F)F)cc3C)n[nH]c2=S)cc1	1	2060	5	1	0	1
COc1ccc(NC(=O)CSc2nnc(-c3cc(C)[nH]n3)n2N)cc1	-9	5828	10	0	1	5
O=C(Cn1c(=S)[nH]c2ccccc2c1=O)N1CCC2(CC1)OCCO2	29	24695*	-7	-4	-4	1
Cc1cc(OC(=O)c2c(Cl)cc(Cl)cc2Cl)nc(C)n1	17	16417*	0	-5	-1	-3
CC(=O)Nc1ccc(S(=O)(=O)N(CC(=O)O)Cc2ccccc2)cc1	4	3178	-6	3	1	6
CC(C)CNC(=O)COC(=O)c1c2c(nc3ccccc13)/C(=C/c1cccs1)CC2	0	8338	18	24	31*	6
CCOC(=O)C1CCCN(Cc2ccccc2OCC)C1 (stereo not given)	-8	19086*	0	-4	3	3
CCOc1ccc(/C=C/[N+](=O)[O-])c2ccccc12	20	6477	16	28	47*	-2
Cc1ccc(/C=N/n2c(C)n[nH]c2=S)o1	10	22498*	3	0	1	4
Cc1ccc(CNC(=O)C2CCCN(Cc3cnn(-c4ccccc4)c3-n3cccc3)C2)cc1 (stereo not given)	39	21776*	-3	-4	?	5
Cc1ccc(C(=O)NC(Cc2c[nH]c3ccccc23)C(=O)O)cc1 (stereo not given)	27	20051*	0	-2	?	-2
CSc1ncc(Cl)c(C(=O)NCc2ccc3c(c2)OCO3)n1	22	2169	1	-3	0	0
CCN1C=C(C(C)=O)C(=O)CC1	.	3892	-7	-3	-1	.
Cc1ccc(S(=O)(=O)N(C)c2ccccc2)cc1	22	3796	2	-1	0	7
Cc1ccc(NC(=O)CSc2ncnc3ccccc23)cc1S(=O)(=O)N1CCCCCC1	-12	7926	0	0	1	-1
COc1ccc(NC(=O)c2cc3n(n2)C(C(F)(F)F)CC(c2ccc(OC)cc2)N3)cc1 (stereo not given)	14	7737	3	-2	0	-6
COC(=O)c1ccc(NC(=O)c2cccc(Cl)c2)o1	-11	23122*	-4	-3	-1	-2
O=C(Nc1cccc(C(F)(F)F)c1)c1cc(-c2ccco2)on1	27	3180	7	0	-1	2
CCN(CC)c1ccc(C=Nc2ccc(OC)c(S(=O)(=O)N3CCOCC3)c2)c(O)c1	.	5284	-7	8	5	.
COc1ccc(N(CC(=O)Nc2cccc(F)c2)S(=O)(=O)c2c(C)[nH]c(=O)[nH]c2=O)cc1	56*	5316	10	-2	1	-1
CC(CCCC(C)(C)O)CC1C2=C(CCCC2=O)OC2=C1C(=O)CCC2 (stereo not given)	4	4139	-2	1	1	2
Cc1cc(/C=C2/SC(=S)N(c3ccc([N+](=O)[O-])cc3)C2=O)c(C)n1-c1cccnc1	4	4024	2	14	33*	5
O=C(CSc1nc2ccccc2s1)Nc1cc(S(=O)(=O)N2CCOCC2)ccc1O	13	2480	-4	-1	0	5
CCOC(=O)CC(=O)CSc1nc2c(sc(=S)n2-c2ccccc2)c(=O)[nH]1	15	21967*	3	0	?	4
CCN1CCN(c2nc(-c3ccccn3)nc3ccccc23)CC1	21	24768*	-12	-2	-6	0
